# From PubChem BioAssay
# Only some compounds are listed: those with a hit (about 0.28% of all), similar ones and a draw of the others.
# hcGAS inh – inhibitors of human cGAS | Q8N884 | recombinant h-cGAS, ATP depletion, Kinase-Glo luminescence | inhibition, % at 12.5 µM | 290,000 compounds, 0.081% hits | AID 1259398;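 note: 0% = vehicle reaction and 100% = reaction without DNA for no activity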
# mcGAS inh – inhibitors of mouse cGAS. Q8C6L5. recombinant cGAS, Kinase-Glo ATP depletion luminescence. inhibition, % at 12.5 µM. 160,000 compounds, 0.15% hits;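 note: 0% = negative control wells and 100% = reference inhibitor with no enzyme activity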
# Target sequence (Q8C6L5 whole entry, looked up): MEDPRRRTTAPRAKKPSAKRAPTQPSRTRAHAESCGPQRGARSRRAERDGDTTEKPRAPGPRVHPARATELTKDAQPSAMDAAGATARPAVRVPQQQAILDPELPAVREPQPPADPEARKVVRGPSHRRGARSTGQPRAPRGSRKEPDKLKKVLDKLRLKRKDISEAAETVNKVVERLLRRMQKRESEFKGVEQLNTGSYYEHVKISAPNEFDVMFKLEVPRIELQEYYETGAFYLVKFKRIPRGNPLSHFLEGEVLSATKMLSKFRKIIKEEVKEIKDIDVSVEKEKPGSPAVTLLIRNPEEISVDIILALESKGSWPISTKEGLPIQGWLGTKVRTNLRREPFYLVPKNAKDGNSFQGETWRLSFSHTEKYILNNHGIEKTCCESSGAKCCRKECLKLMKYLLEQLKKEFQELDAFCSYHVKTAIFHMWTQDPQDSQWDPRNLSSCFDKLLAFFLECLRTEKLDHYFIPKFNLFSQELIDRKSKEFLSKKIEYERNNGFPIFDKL
# NPYLR7 agonist – activates Aedes aegypti NPYLR7 receptor | HEK293T NPYLR7/Galpha15, GCaMP6s calcium fluorescence | AID 1259423 | activation, % at 10 µM | 270,000 compounds, 0.15% hits; in the data active = activation above about 40%;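 note: 0% = vehicle and 100% = reference agonist at the receptor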
# Active calls of the source: *; nt = no result shown; ! = a repeat was not active. Cut-off read from the data, not from the text of the source, unless noted: active = inhibition above about 40%; inactive = the rest.
SMILES,hcGAS inh,mcGAS inh,NPYLR7 agonist
Cc1ccnc(N=Cc2nc(-c3ccccc3F)oc2O)c1,-1.8,-7.9,-3.9
O=C(O)c1ccc([C@@H]2Nc3ccc(I)cc3[C@@H]3C=CC[C@@H]32)cc1,28.4,70.9*,10.3
CC(=O)Nc1cccc(NC(=O)CSc2nc3c(-c4ccccc4)c(C)nn3c(=O)[nH]2)c1,28.2,-4.1,4.6
Cc1cccc(OC(C)C(=O)NC2(C)CCS(=O)(=O)C2)c1 (stereo unspecified),-8.9,nt,4.6
CCCc1nn2c(N)c(C=C3C=CC(=O)C=C3)c(=O)nc2s1,13.1,nt,-3.5
CSc1ccc(C(=O)N2CC(=O)N(Cc3ccccc3)CC(C)(C)C2)cc1,-10.5,-9.0,2.6
CC1=NNc2nc3c(c(=O)n(Cc4ccc(F)cc4)c(=O)n3C)n2C1,-8.7,-9.4,2.1
Cc1ccc(Cc2nc(N3CCN(C(=O)c4cccc(F)c4)CC3)c3c(-c4cccnc4)noc3n2)cc1,-1.5,-3.7,12.4
CCOCCOc1nc(-c2ccccc2C)n(-c2ccc(NC(=O)CCCCl)cc2)n1,1.9,0.4,-0.9
N#C/C(=C/c1ccc(N2CCCCC2)o1)c1cccc(F)c1,-1.2,nt,63.4*
Cc1csc(N2C(=N)SC(c3ccccc3)C2=O)n1 (stereo unspecified),-3.0,-1.2,1.2
CCOc1cc(C=C2SC(=S)N(c3ccc(OC)cc3)C2=O)ccc1O,-6.9,-6.0,-4.4
COc1ccccc1C1c2cccn2CCCN1Cc1ccccc1[N+](=O)[O-] (stereo unspecified),81.0*,-5.0,6.7
Cc1ccc(Nc2ncnc3c2nnn3C)cc1,-4.6,nt,8.7
CC(C)Cn1c(N)c(C(=O)CSc2nccn2C)c(=O)n(C)c1=O,-4.2,-5.5,-3.4
NS(=O)(=O)c1ccc(NC(NC(=O)c2ccco2)C(=O)c2ccc(Cl)cc2)cc1 (stereo unspecified),-0.2,nt,44.7*
Cc1cccc(N2CCN(C(=O)c3cn(Cc4ccccc4F)nn3)CC2)c1C,-8.9,nt,3.5
Cc1ccc(N2C(=O)NC(=O)/C(=C\c3ccc(N(C)C)o3)C2=O)cc1,-3.1,-7.8,5.3
O=c1oc(/C=C/c2ccco2)nc2ccc(Br)cc12,19.6,45.1*,-11.6
CCc1nc(C)nc(N2CCN(C(=O)c3ccccc3Cl)CC2)c1Cc1ccccc1F,-3.9,-7.2,4.7
Cc1csc(N2C(=N)SCC2=O)n1,42.2*,4.8,8.2
CCC1=NN2C(=N)/C(=C\c3ccccc3Br)C(=O)N=C2S1,15.8,nt,2.0
O=C1NC(=NS(=O)(=O)c2ccccc2)SC1=Cc1cc([N+](=O)[O-])ccc1O,34.7,74.8*,61.0*
O=C1CC(C(=O)N2CCC3(CC2)OCCCO3)CN1Cc1cccs1 (stereo unspecified),-3.7,nt,5.3
COc1cc(C=C(C#N)S(=O)(=O)c2ccc(Cl)cc2)cc(Cl)c1O,-1.4,nt,117.7*
SMILES,hcGAS inh,mcGAS inh,NPYLR7 agonist
Cc1ccc(C2=NC(=Cc3ccc(N4CCOCC4)s3)C(=O)O2)cc1[N+](=O)[O-],-35.8,nt,14.4
CC(C)=C(C)C(=O)O,-4.3,nt,-2.8
Cc1cc([N+](=O)[O-])ccc1N1C(=O)/C(=C\c2ccncc2)N(C)C1=S,-6.0,13.1,20.2
COc1ccc(Br)cc1C1C(C#N)C(=N)SC(=N)C1C#N (stereo unspecified),4.3,16.8,3.7
CC(NS(=O)(=O)N1CCOCC1)c1cc2ccccc2o1 (stereo unspecified),-3.5,-6.3,-0.3
CSCCC(C(=O)O)N1C(=O)/C(=C/c2ccc(C)cc2)SC1=S (stereo unspecified),-0.8,29.4,-5.5
O=C(C1CCCN(c2nc3nonc3nc2N2CCCCCC2)C1)N1CCOCC1 (stereo unspecified),6.0,nt,7.5
COCC1CN(C2CCC2)CC12CCN(C(=O)C1(c3ccccc3)CC1)CC2 (stereo unspecified),-18.3,-5.6,nt
O=C(Nc1ccc(OCC2CCCO2)cc1)c1n[nH]c2ccccc12 (stereo unspecified),-3.9,-6.0,5.9
CC(=O)c1ccc2c(c1)[C@@H]1C=CC[C@@H]1[C@H](c1cc3c(cc1Br)OCO3)N2,-11.1,-2.1,11.0
C=CCN1C(=O)c2cccc3c(Cl)ccc(c23)C1=O,-3.3,-4.9,2.8
COc1cccc2c1C(=O)c1ccccc1C2=O,1.5,-3.0,-3.9
CCc1nn(C(C)C(=O)NC(C)CCc2ccco2)c(=O)c2cc3occc3n12 (stereo unspecified),-4.1,-2.9,67.6*
CC(C)N1C(=O)C(=Cc2ccc(O)cc2)SC1=S,-8.1,-8.3,5.1
O=S(=O)(Nc1ccc(-c2ccccc2)cn1)c1cccnc1,-4.4,nt,7.7
CC1CCN(C2=C(c3c(-c4ccccc4)[nH]n(C)c3=O)C(=O)N(CC3CCCO3)C2=O)CC1 (stereo unspecified),-4.3,-4.8,-1.9
Cc1cccc(C2=N/C(=C\c3cc4cc5c6c(c4oc3=O)CCCN6CCC5)C(=O)O2)c1,-6.8,-7.1,116.8*
C#CCOCC(O)CN(Cc1ccccc1C)C1CC1 (stereo unspecified),-4.2,-1.8,15.7
Cn1c(CNCc2cccnc2N2CCCC(O)C2)nc2ccccc21 (stereo unspecified),-5.3,nt,-2.9
COc1ccc(OCC(O)CN(CCC(C)C)Cc2cccc(OC)c2)cc1 (stereo unspecified),-1.5,79.2*,24.9
N#CC(C(=O)COc1cc(F)ccc1F)c1nc2ccccc2s1 (stereo unspecified),-8.6,nt,9.3
COc1cc(CNCc2cc(C)cc3c(C)c(C)[nH]c23)cc2c1OCO2,-6.0,nt,-2.7
COc1ccc(N=Cc2c(O)n(-c3ccccc3)c(=O)c3ccccc23)c(OC)c1,-5.0,-6.3,-2.8
O=C1/C(=C/c2ccc3ccccc3n2)Oc2cc(O)ccc21,3.4,nt,7.9
NC(=NCCCCCCN=C(N)N=C(N)Nc1ccc(Cl)cc1)N=C(N)Nc1ccc(Cl)cc1,-3.8,-3.6,70.4*!
SMILES,hcGAS inh,mcGAS inh,NPYLR7 agonist
CSc1nc(N2CCCCC2)c2cnn(CCNC(=O)c3ccc(F)c(F)c3)c2n1,3.8,0.0,nt
N#C/C(=C/c1ccc(N2CCCCCC2)o1)c1ccc(F)cc1,-9.3,nt,87.7*
COc1cc(C=C(C#N)C(=O)OC(C)C)cc(Cl)c1O,-4.1,nt,82.6*
COc1ccc(/C=C/C(=O)c2ccc(O)cc2O)cc1,-1.3,nt,-16.7
CN1c2cnc(N)nc2-c2sccc2S1(=O)=O,-1.3,-8.3,-7.3
CCc1cccc2c(C(CC(=O)NCCN(C)C)c3ccc(C)cc3)c[nH]c12 (stereo unspecified),2.8,-0.1,-6.8
c1cnc(-c2cc(NC3CCNCC3)nc3[nH]ccc23)nc1,45.6*,-3.3,29.9
O=C(O)C1C2CC3C1C(=O)Oc1ccc(Br)cc1C1c4sc(=O)[nH]c4SC2C13 (stereo unspecified),-0.9,41.4*,12.6
CCOC(=O)C1=C(O)/C(=C\c2cc(OC)cc(OC)c2)SC1=Nc1ccccc1F,4.0,1.8,-5.7
Cc1nc(N)c(C#N)c(-c2cccs2)c1C,-1.0,nt,0.8
CCc1nc(C)sc1CNC(C)CC(C)(C)OC (stereo unspecified),-9.7,-6.8,nt
NC(=O)Cc1ccccc1NC(=O)N1CCc2c(F)ccc(F)c2C1,-2.1,nt,-1.7
CC1CCc2c(C(=O)NCc3nnc4n3CCCCC4)csc2C1 (stereo unspecified),-3.4,nt,0.8
